# According to ChEMBL document CHEMBL3988442, “University of Dundee, Small-Polar-MMV Screening Library” (2021):
# For some assays here: Potency and affinity values are given separately.
# Key:
# Set-up in all cases: scale not given: direction of the effect not stated beside the values
# [1] = target: Protein translocase subunit SecA (Escherichia coli (strain K12)) (UniProt P10408); assay: Assay to Identify E. coli SecA ATPase Inhibitors; type: functional; conditions: 30 µM
# [2] = target: T1, Ubiquitin-activating enzyme e1, putative (Leishmania donovani (strain BPK282A1)) (UniProt E9BSI1); assay: Leishmania donovani Ubiquitin Activating Enzyme (LdE1); type: functional; conditions: 30 µM
# T1 sequence (whole entry): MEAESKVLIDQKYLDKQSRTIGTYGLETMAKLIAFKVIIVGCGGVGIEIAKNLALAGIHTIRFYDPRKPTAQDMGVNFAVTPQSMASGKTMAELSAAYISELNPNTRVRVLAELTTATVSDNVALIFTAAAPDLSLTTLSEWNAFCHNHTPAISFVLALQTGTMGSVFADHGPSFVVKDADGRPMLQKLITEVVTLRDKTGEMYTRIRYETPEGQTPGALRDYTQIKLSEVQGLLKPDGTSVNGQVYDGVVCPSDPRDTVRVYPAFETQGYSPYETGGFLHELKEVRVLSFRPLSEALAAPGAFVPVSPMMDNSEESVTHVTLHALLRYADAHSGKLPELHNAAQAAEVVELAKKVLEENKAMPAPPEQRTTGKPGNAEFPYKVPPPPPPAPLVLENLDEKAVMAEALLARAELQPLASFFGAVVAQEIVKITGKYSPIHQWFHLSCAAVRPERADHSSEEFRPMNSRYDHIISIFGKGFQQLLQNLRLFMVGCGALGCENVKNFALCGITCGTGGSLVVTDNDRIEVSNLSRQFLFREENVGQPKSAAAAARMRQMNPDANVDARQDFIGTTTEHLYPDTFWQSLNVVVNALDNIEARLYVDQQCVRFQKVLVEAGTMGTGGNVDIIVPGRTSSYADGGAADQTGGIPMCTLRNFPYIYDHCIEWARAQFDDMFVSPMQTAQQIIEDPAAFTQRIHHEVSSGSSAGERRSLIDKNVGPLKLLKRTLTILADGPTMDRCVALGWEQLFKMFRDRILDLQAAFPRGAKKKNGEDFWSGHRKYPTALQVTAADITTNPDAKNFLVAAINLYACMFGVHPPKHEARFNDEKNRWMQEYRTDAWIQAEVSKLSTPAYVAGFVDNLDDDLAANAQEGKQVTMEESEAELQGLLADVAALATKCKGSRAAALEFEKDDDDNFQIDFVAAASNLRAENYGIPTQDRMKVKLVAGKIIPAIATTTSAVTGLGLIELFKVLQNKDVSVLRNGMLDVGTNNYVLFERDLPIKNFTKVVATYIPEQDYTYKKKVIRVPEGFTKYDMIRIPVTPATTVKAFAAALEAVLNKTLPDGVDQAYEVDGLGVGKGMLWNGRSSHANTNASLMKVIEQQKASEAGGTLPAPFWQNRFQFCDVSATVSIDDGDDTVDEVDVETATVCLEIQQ
# [3] = target: AMP-activated protein kinase, AMPK (Homo sapiens) (UniProt P54646+O43741+P54619+Q9UGJ0+Q9Y478+Q13131+Q9UGI9); assay: AMP-dependent Kinase enzyme assay. An in vitro enzyme assay that detects ADP turnover that is directly proportional to AMPK activity. This uses naive AMPK that is activated during the assay with MK-8722; type: functional; conditions: 30 µM
# [4] = target: Sialic acid-binding Ig-like lectin 9 (Homo sapiens) (UniProt Q9Y336); assay: Hs-Siglec9 ALPHAscreen SOP 20170721; conditions: 10 µM
# Trypanosoma cruzi = assay: Trypanosoma cruzi phosphomannomutase and mannose-1-phosphate guanylyltransferase assay; type: functional; conditions: 10 µM
# [5] = target: T2, Arginase-2, mitochondrial (Homo sapiens) (UniProt P78540); assay: in vitro enzyme assay to detect the production of urea directly proportional to the activity of Arginase II; type: functional; conditions: 33.3 µM; note: in the data most compounds retested in dose-response had high values
# T2 sequence (whole entry): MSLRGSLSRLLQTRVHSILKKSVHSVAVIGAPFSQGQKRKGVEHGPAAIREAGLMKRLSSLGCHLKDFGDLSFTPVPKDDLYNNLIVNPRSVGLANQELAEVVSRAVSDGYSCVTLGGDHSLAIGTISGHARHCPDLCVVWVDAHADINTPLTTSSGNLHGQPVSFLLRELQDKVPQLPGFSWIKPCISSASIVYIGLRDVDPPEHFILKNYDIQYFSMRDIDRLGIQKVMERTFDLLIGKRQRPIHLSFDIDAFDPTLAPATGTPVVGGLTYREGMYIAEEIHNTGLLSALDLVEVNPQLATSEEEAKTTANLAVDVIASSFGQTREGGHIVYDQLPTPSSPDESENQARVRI
# [6] = target: T3, Proteasome subunit beta (Trypanosoma cruzi) (UniProt O96673); assay: Trypanosoma cruzi proteasome chymotrypsin-like activity (TcProtChymo) assay.; note: in the data most compounds retested in dose-response had high values; type: functional; conditions: 9.37 µM
# T3 sequence (whole entry): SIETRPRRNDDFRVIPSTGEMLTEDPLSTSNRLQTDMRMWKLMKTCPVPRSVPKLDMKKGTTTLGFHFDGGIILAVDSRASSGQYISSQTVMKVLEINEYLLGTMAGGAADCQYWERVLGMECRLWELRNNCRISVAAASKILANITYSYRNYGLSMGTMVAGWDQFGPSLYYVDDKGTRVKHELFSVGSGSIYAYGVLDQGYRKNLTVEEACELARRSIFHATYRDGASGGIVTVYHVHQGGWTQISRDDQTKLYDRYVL
# Homo sapiens = species: Homo sapiens; assay: To identify inhibition of the IFN signalling (Jak-Stat) pathway via expression of an eGFP reporter gene under the control of an IFN-stimulated response element (ISRE) containing MxA promoter.; type: functional; conditions: 30 µM
# [7] = target: T4, Tyrosyl-tRNA synthetase, putative (Trypanosoma cruzi (strain CL Brener)) (UniProt Q4DSP6); assay: Trypanosoma cruzi tyrosyl tRNA synthetase (TcYRS) _High Tyrosine SOP; type: functional; conditions: 30 µM; note: in the data most compounds retested in dose-response had high values
# T4 sequence (whole entry): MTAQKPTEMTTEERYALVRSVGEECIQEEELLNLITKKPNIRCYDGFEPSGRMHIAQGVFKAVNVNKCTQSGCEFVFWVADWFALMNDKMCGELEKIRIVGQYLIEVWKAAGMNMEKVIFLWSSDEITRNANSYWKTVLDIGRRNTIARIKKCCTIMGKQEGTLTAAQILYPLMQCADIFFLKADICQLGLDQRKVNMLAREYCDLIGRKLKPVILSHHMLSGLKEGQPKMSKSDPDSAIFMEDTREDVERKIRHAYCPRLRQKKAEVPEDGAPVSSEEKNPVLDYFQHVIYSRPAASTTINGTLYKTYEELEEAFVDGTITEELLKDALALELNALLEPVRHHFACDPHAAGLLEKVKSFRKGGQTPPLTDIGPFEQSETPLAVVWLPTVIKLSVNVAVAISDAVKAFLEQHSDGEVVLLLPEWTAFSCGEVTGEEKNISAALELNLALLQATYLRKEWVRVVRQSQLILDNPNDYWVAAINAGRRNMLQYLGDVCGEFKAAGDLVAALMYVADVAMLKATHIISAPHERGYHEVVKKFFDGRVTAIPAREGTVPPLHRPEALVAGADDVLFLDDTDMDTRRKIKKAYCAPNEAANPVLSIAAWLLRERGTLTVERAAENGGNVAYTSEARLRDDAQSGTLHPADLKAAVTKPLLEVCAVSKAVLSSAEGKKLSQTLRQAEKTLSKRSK
# [8] = target: T4, Tyrosyl-tRNA synthetase, putative (Trypanosoma cruzi (strain CL Brener)); assay: Trypanosoma cruzi tyrosyl tRNA synthetase (TcYRS) SOP; type: functional; conditions: 30 µM
# [9] = target: Chromo domain-containing protein 1 (Saccharomyces cerevisiae (strain ATCC 204508 / S288c) (Baker's yeast)) (UniProt P32657); assay: ScCHD-1 Enzyme Inhibition Assay; type: functional; conditions: 30 µM; note: in the data most compounds retested in dose-response had high values
# Chromo domain-containing protein 1 (Saccharomyces cerevisiae (strain ATCC 204508 / S288c) (Baker's yeast)), sequence (P32657 whole entry, the tested form may be a part): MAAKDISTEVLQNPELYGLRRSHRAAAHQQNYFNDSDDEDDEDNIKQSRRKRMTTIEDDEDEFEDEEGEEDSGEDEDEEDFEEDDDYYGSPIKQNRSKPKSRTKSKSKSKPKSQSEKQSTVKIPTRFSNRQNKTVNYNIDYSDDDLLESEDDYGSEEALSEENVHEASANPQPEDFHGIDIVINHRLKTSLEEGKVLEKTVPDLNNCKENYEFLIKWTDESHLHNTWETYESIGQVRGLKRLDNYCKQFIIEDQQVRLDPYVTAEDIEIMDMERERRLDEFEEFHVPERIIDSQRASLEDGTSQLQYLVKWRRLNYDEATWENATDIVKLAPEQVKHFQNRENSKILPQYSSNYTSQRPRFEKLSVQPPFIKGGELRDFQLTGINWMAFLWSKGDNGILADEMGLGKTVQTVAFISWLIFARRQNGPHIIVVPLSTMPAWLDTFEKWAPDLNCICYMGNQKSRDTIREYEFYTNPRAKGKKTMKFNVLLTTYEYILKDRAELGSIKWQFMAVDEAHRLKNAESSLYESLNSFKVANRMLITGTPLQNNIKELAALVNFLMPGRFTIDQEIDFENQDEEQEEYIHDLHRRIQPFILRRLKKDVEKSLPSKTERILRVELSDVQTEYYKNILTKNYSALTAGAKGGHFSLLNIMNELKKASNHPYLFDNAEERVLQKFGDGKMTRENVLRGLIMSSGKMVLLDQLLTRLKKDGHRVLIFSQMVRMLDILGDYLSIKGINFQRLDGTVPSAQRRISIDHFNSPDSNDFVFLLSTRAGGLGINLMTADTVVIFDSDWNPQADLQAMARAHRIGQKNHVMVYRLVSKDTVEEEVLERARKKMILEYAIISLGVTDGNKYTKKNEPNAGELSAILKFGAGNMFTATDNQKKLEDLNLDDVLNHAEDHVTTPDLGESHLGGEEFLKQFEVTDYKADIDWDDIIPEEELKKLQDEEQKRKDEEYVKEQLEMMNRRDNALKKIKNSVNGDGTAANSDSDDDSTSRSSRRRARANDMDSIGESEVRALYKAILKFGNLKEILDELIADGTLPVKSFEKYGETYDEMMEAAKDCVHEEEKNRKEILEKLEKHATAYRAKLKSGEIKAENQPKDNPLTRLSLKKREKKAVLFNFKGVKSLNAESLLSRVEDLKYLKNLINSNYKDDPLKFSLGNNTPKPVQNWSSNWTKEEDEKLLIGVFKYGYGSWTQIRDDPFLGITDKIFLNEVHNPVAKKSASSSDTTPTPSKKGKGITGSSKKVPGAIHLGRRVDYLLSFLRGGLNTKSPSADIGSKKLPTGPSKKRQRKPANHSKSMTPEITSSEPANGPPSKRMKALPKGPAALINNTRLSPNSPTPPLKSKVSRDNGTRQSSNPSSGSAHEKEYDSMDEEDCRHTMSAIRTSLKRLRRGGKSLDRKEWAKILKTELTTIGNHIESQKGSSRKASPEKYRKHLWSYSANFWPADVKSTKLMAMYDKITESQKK
# Protein translocase subunit SecA (Escherichia coli (strain K12)), sequence (P10408 whole entry): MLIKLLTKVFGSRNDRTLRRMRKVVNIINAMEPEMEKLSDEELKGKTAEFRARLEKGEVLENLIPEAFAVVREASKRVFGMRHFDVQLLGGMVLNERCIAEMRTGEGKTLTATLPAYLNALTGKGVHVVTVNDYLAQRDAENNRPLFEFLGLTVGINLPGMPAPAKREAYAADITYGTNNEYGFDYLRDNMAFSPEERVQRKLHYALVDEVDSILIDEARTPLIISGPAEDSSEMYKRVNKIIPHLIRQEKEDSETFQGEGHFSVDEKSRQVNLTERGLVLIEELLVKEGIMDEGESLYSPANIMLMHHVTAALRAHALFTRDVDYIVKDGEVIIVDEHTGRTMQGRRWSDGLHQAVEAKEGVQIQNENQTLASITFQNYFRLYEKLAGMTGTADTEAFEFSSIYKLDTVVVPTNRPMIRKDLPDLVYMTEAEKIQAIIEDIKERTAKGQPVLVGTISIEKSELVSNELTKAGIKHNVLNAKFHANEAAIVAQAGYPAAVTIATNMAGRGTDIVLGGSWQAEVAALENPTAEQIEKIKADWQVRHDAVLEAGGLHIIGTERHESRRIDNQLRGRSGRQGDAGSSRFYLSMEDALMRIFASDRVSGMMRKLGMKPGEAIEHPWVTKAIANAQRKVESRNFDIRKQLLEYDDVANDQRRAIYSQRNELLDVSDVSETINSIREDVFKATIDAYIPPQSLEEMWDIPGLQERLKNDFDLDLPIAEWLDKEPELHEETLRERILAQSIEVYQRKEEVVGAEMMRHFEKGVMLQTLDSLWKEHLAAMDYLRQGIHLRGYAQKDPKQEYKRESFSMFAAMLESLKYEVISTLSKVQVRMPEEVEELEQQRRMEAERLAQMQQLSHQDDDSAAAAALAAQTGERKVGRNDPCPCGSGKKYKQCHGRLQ
# Sialic acid-binding Ig-like lectin 9 (Homo sapiens), sequence (Q9Y336 whole entry): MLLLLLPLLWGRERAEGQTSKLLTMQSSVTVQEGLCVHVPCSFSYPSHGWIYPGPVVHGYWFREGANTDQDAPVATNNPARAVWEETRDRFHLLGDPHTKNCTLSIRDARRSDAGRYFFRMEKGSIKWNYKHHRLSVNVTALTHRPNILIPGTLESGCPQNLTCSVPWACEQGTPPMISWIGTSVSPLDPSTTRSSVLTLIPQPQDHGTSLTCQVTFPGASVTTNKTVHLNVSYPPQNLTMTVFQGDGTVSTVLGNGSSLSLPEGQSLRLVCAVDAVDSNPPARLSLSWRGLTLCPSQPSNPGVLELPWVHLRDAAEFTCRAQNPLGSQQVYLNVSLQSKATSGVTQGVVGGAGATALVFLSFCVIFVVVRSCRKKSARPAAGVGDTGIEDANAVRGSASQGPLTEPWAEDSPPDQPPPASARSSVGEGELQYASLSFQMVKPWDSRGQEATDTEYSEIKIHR
Structure (SMILES),Percent Effect [1],Percent Effect [2],Percent Effect [3],Percent Effect [4],Percent Effect (Trypanosoma cruzi),Percent Effect [5],Percent Effect [6],Percent Effect (Homo sapiens),Percent Effect [7],Percent Effect [8],Percent Effect [9]
CCSCCNC(=O)C(c1cccc(C)c1)N(C)C (configuration not stated),0.71%,16.2%,4.54%,18.5%,4.83%,1.43%,12.1%,20.1%,6.88%,17.1%,-11.3%
CCN(Cc1cccc(Cl)c1)Cc1nc2c(cnn2C)c(=O)[nH]1,-5.2%,15.6%,3.13%,-4.85%,-0.49%,-1.47%,15.4%,-5.75%,3.81%,18.8%,-17.4%
Cc1nnc2n1CCN(Cc1csc(Cc3ccccc3)n1)C2,-5.45%,5.41%,-7.1%,3.42%,3.25%,4.62%,3.41%,8.73%,8.91%,15.8%,-1.48%
O=C(CSc1ccncc1)N1C[C@H]2CC[C@@H]1CN(Cc1cccnc1)C2,-4.31%,16.4%,10.6%,8.46%,7.05%,2.27%,6.74%,9.78%,5.38%,15%,-4%
CCc1nc(CC(=O)N2CCn3c(nnc3C(F)(F)F)C2)cs1,-2.58%,0%,6.61%,5.79%,0.564%,4.98%,3.17%,-25.8%,-0.49%,0%,-6.79%
Cc1ncsc1CN1C[C@@H]2COC[C@]2(C(=O)NCC2CC2)C1,-0.435%,0%,8.5%,2.51%,-4.33%,5.83%,-1.15%,25.1%,2.13%,1.28%,10.8%
COCc1c(C(=O)O)nnn1Cc1cccc(C(F)(F)F)c1,-0.917%,9.33%,-2.19%,0.663%,-4.13%,-8.98%,14.1%,5.79%,3.17%,10.3%,-10.2%
CCOC1CCN(C(=O)c2c(Cl)c3ccccc3n2C)CC1,-2.47%,0%,-0.042%,1.92%,-2.43%,3.12%,13.4%,-2.41%,-2.73%,11.1%,-4.88%
COCCCN(CCOC)C(=O)Nc1ccc(C)cc1C,-4.88%,-7.89%,-30.8%,-2.12%,-2.63%,3.55%,2.01%,-18.5%,-2.13%,-2.6%,6.01%
CNC(=O)c1ccc(C2CN(C(=O)c3cncs3)CCO2)nc1 (configuration not stated),-2.48%,20.3%,5.67%,6.66%,1.19%,-1.62%,11.1%,-10%,2.15%,16.9%,-16.6%
Cc1nc(C)n(C2CCCN(C(=O)c3ccc4c(c3)COC4)C2)n1 (configuration not stated),-2.83%,13.5%,-5.96%,7.05%,7.15%,2.4%,-4.67%,6.78%,2.97%,11%,0.576%
COc1cnc(C2(O)CCN(C(=O)c3ccncc3)CC2)c(OC)n1,-4.14%,4.05%,8.66%,2.87%,2.77%,-1.16%,3.74%,8.85%,2.15%,9.09%,-11.8%
CC(C)Cc1cc(C(=O)NCCc2ccc(S(C)(=O)=O)cc2)[nH]n1,-3.28%,2.63%,9.53%,3.29%,3.8%,0%,12.9%,24%,0%,10.4%,-3.35%
Cc1nnc(N2CCC(CN(C)C(C)C)CC2)c(C#N)c1C,-4.73%,2.6%,-19%,-13.1%,9.89%,-4%,3.64%,4.7%,3.81%,11.8%,-23.4%
COc1cccc(C2CC(=O)Nc3nc(N4CCOCC4)sc32)c1OC (configuration not stated),63.9%,42.1%,16%,0.0251%,-0.487%,21.3%,18.1%,-7.88%,5.32%,10.4%,-8.79%
N#Cc1ccc(F)c(CN2CCCC2Cn2cnc3ccccc32)c1 (configuration not stated),-4.77%,-5.41%,-0.578%,-0.466%,-3.81%,-0.924%,6.46%,22.9%,1.98%,-6.1%,5.03%
CC(=O)Nc1ncc(S(=O)(=O)Nc2ccc(F)cc2F)s1,-1.2%,9.33%,-2.12%,-4.17%,-6.68%,-5.11%,19%,12.9%,3.17%,10.3%,-9.04%
CC(C)c1nn(C)c(N(C)C)c1CNCc1ccccc1CN(C)C,-0.693%,10.5%,-8.08%,13%,1.13%,-5.36%,7.85%,-8.54%,0.49%,7.32%,-12.6%
Cn1ccc(C(=O)N2CCCC(n3cncn3)C2)cc1=O (configuration not stated),-7.5%,10.4%,-3.42%,0.542%,5.97%,-6.11%,11.9%,-3.24%,3.81%,9.41%,-18.8%
Cc1ccc(CN2CC3(CCN(C(=O)c4cscn4)C3)C2)s1,1.32%,0%,1.31%,11.8%,-2.98%,3.19%,9.85%,-1.49%,7.29%,-1.24%,-1.23%
CCCNC(=O)C1CCN(Cc2csc(C(C)(C)C)n2)CC1,-0.61%,10.1%,-4.65%,-1.57%,-4.44%,6.08%,6.63%,12.5%,-0.493%,8.86%,-6.15%
COc1cccc(CN2CCCC(Nc3cccc(F)c3)C2)c1O (configuration not stated),-5.42%,10.8%,-4%,18.7%,7.33%,2.23%,5.24%,0.464%,3.23%,11.1%,-12.4%
